Laboratory results taken from PubChem BioAssay AID1851 (National Center for Advancing Translational Sciences (NCATS), 2009).
Where “and” joins values, the source holds several entries; their conditions need not be identical. Identical values can stand only once. In all, about 16,000 compounds went through this assay and about 2,600 (16%) were called active. Roughly 20% stayed inconclusive and do not appear here. Calls follow the shape of the dose curve; as a rule, active = well fitted curve in the direction sought with a large enough effect; inconclusive = small, poorly fitted or top-dose-only effect, or effect the other way; inactive = no such curve, though single readings can be large or run the other way. These entries were drawn from the full list.

Biological target: Cytochrome P450 2D6 (Homo sapiens) (UniProt P10635)
Sequence (P10635 whole entry, looked up): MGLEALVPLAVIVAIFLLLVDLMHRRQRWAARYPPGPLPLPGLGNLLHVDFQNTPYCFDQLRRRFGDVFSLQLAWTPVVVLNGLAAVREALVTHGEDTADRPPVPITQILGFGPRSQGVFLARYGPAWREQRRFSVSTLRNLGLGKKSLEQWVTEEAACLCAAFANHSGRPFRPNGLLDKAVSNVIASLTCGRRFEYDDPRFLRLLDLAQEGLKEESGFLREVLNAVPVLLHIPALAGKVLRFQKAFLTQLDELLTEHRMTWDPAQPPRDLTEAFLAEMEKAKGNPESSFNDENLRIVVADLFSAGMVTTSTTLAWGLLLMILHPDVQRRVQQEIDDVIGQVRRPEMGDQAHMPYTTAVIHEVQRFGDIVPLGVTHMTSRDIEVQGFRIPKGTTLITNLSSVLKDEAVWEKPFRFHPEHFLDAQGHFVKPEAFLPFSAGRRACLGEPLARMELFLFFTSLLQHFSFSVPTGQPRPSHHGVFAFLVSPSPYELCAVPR
Assay: Cytochrome panel assay with activity outcomes
Settings: recombinant CYP, pro-luciferin dealkylation, luminescence, p450-cyp2d6; series mostly up to 57.1 µM; activity, negative = inhibition: at the top concentration
% is scaled to controls: 0 for no effect and ±100 for the full control effect.

Row | Compound | AC50 | activity, negative = inhibition
1 | COc1ccc(CNc2ncncc2-c2ccc(N(C)C)cc2)c(OC)c1 | 10 µM (active) | 
2 | Cc1ccc(N(Cc2ccccc2)Cc2ccccc2)cc1 |  | 0.619% [at 11.4 µM] (inactive)
3 | COCC(=O)N1CCC2(CC1)CCN(c1ccccn1)CC2 |  | -2.48% (inactive)
4 | O=C(NCc1ccccc1)c1onc(CSc2ccc(F)cc2)c1C(=O)NCCCN1CCOCC1 | 10 µM (active) | 
5 | Oc1c(CN2CCCCC2)cc(Br)c2cccnc12 | 7.94 µM (active) | 
6 | Cc1ccc(C(=O)C2CCNCC2)cc1 | 1.41 µM (active) | 
7 | COc1ccc2[nH]cc(CCNc3ncnc4ccc(-c5ccccc5OC)cc34)c2c1 | 3.98 µM (active) | 
8 | CN(C)c1ncc2nc(-c3cc(F)cc(F)c3)c(=O)n(Cc3ccc(F)cc3)c2n1 |  | 10% (inactive)
9 | O=C(O)/C(Cc1ccc([N+](=O)[O-])cc1)=N/O |  | 6.05% [at 11.4 µM] (inactive)
10 | Cc1cc(C(C)(C)C)c(O)c(C)c1CC1=NCCN1 | 12.6 µM (active) and 3.98 µM (active) and 39.8 nM (active) | 
11 | Cc1cccc(Nc2ccncc2S(=O)(=O)NC(=O)NC(C)C)c1 |  | 6.82% [at 25.6 µM] (inactive)
12 | COc1ccc2c(c1)-c1ccccc1S(=O)(=O)N2C |  | -19.1% (inactive)
13 | Cc1cccc(CNc2nc(-c3cccc(NS(C)(=O)=O)c3)nc3ccccc23)c1 | 12.6 µM (active) | 
14 | Cc1ccc(NC(=O)c2ccccc2C(=O)O)cc1C |  | -8.28% [at 11.4 µM] (inactive)
15 | O=C(CC(c1ccccc1)c1ccccc1)Nc1ccc2c(c1)OCCO2 | 0.251 µM (active) | 
16 | Cc1ccc(S(=O)(=O)N[C@H](C(=O)O)C(C)C)cc1 |  | 3.72% [at 11.4 µM] (inactive)
17 | CCC1OC23CCCCC2C(C#N)(C(=N)O3)C1(C#N)C#N (stereo not drawn) |  | 8.79% (inactive)
18 | Cc1cnc(CNc2ccnc(-c3ccc(N(C)C)cc3)n2)cn1 |  | -5.57% (inactive)
19 | CC(=O)Nc1ccc2c(c1)/C(=C/c1ccc([N+](C)(C)C)cc1)c1ccccc1-2 |  | -4.76% [at 11.4 µM] (inactive)
20 | O=c1cnc2cnc(Oc3ccccc3)nc2n1C1CC1 |  | -9.03% (inactive)
21 | O=c1c(-c2nc3ccccc3s2)cccn1Cc1ccccc1 |  | 3.83% (inactive)

Row | Compound | AC50 | activity, negative = inhibition
22 | Clc1ccccc1-c1nccc(-n2ccnc2)n1 | 7.94 µM (active) | 
23 | OC[C@@H](O)CNc1ncnc2ccccc12 |  | 3.48% [at 11.4 µM] (inactive)
24 | O=C1Nc2cc(C(=O)N3CCOCC3)ccc2SC1N1CCOCC1 (stereo not drawn) |  | 22.1% (inactive)
25 | CCCCOc1ccc(-c2nnn(CC(=O)c3c[nH]c4ccccc34)n2)cc1 |  | 5.88% (inactive)
26 | CC1CCN(c2ccccc2NC(=S)NC(=O)c2cccs2)CC1 | 0.2 µM (active) | 
27 | COc1ccc2c(c1)CCC1C2CC[C@]2(C)[C@H](NCCCCCCN3C(=O)C=CC3=O)CC[C@@H]12 (stereo partly drawn) |  | 1.35% (inactive)
28 | C[C@H]1CC[C@H]2C(=O)N3[C@H](c4ccc(Br)cc4)[C@@H](C)CC[C@H]3C(=O)N2[C@@H]1c1ccc(Br)cc1 |  | -7.03% [at 11.4 µM] (inactive)
29 | Cc1cccc[n+]1CC(=O)Nc1ccc([N+](=O)[O-])cc1Cl |  | -9.2% (inactive)
30 | Nc1nc(-c2cccnc2)cc(-c2cc(-c3cccnc3)nc(N)n2)n1 |  | -6.86% [at 11.4 µM] (inactive)
31 | C[C@@]1(CCOCc2ccccc2)NC(=O)NC1=O |  | -5.74% [at 11.4 µM] (inactive)
32 | Cc1nn(C)c(C)c1CNC(=O)c1cnn2c1NC(c1ccccc1)CC2C(F)(F)F (stereo not drawn) |  | -20.7% (inactive)
33 | CCn1c(=N)c(S(=O)(=O)c2ccc(F)cc2)cc2c(=O)n3ccccc3nc21 | 0.794 µM (active) | 
34 | CC(C)C(O)(C(C)C)C(C)C |  | 8.61% [at 11.4 µM] (inactive)
35 | O=C(c1cccc(F)c1)N1CCC[C@@]2(CCN(c3cccc(-c4ccccc4)c3)C2)C1 |  | -12.7% (inactive)
36 | CC(=O)Nc1cc(C(F)(F)F)ccc1Oc1cccc(Br)c1 | 10 µM (active) | 
37 | O=C(NCc1ccccc1)c1sc(=S)n2c1[nH]c(=O)c1ccccc12 |  | -20.8% (inactive)
38 | N#Cc1ccc(C(c2nnnn2Cc2ccccc2)N2CCCC2)cc1 (stereo not drawn) | 7.94 µM (active) | 
39 | CCOC(=O)c1ccc(N)cc1 |  | -7.44% [at 25.6 µM] (inactive)
40 | Cc1nc2ccccn2c1/C(O)=C1\C(=O)C(=O)N(CCN2CCOCC2)C1c1cccnc1 (stereo not drawn) |  | 2.67% (inactive)
41 | Cc1ccc(C(=O)Nc2ccc3nccnc3c2)cc1 |  | -24.5% (inactive)
42 | Cc1cc(C)c(-c2cc([C@H](C)O/N=C\[C@@H](C)[C@H](OCc3ccccc3)C(C)C)on2)c(C)c1 |  | -7.16% [at 11.4 µM] (inactive)

Row | Compound | AC50 | activity, negative = inhibition
43 | COc1ccc(C[C@@H]2C(=O)N[C@H](C)C(=O)N(C)[C@@H]3Cc4ccc(cc4)Oc4cc(ccc4O)C[C@H](C(=O)N[C@@H](C)C(=O)N[C@H](C)C(=O)N2C)N(C)C3=O)cc1 |  | -5.02% [at 11.4 µM] (inactive)
44 | COc1ccc(-c2nc3cnc(OC)nc3n(CCc3ccccc3)c2=O)cc1 |  | 2.49% (inactive)
45 | CC[C@@]1(O)C(=O)OCc2c1cc1n(c2=O)Cc2cc3c(CN(C)C)c(O)ccc3nc2-1 |  | -7.02% [at 11.4 µM] (inactive)
46 | O=C(NCC1CCCO1)c1ccc(CS(=O)(=O)Cc2ccc(F)cc2)o1 (stereo not drawn) |  | -4.74% (inactive)
47 | Nc1ccc(N2CCN(C(=O)c3ccco3)CC2)cc1 |  | -24.1% (inactive)
48 | CCN1CCN(c2nc3c(c(=O)[nH]c(=O)n3C)n2CCCSc2ncccn2)CC1 |  | -7.52% (inactive)
49 | CCc1nnc(NC(=O)C2CCN(C(=O)NC3CCCCC3)CC2)s1 |  | 35.1% (inactive)
50 | COC(=O)c1cnn(C(=O)c2ccccc2Br)c1N |  | -7.26% (inactive)
51 | O=C(Nc1ccc(Cl)cc1)OCCn1nnnc1C(c1ccccc1Cl)N1CCOCC1 (stereo not drawn) | 15.8 µM (active) | 
52 | O=C1CCCC=C1[C@H](O)c1ccc([N+](=O)[O-])cc1 |  | -11.2% [at 11.4 µM] (inactive)
53 | CCOC(=O)c1c(NC(=S)NC(=O)c2cnn(CC)c2)sc2c1CCC(C)C2 (stereo not drawn) |  | -14.5% (inactive)
54 | COc1ccc(NC(=S)N2CCN(C/C=C/c3ccccc3)CC2)cc1OC |  | -18.6% (inactive)
55 | COC(=O)C/C=C\[C@@H](C)[C@@H](/C=N\O[C@@H](C)c1cn([C@H](CO)Cc2ccccc2)nn1)NS(=O)(=O)c1ccc(C)cc1 |  | -17.6% [at 11.4 µM] (inactive)
56 | Cc1cc(NC(=O)C2CCCC2)n(-c2nc3ccccc3[nH]2)n1 |  | -10.9% (inactive)
57 | CO[C@@H](NC(N)=O)C(=O)O |  | 2.43% [at 11.4 µM] (inactive)
58 | CN(C)CCCNC(=O)c1cc2c3ccccc3n(C)c2s1 |  | 1.67% (inactive)
59 | CCCSc1nnc(CSc2nc3nc(C)cc(C)n3n2)o1 |  | -9.07% (inactive)
60 | C[N+]1(C)CCc2cc(O)c(O)cc2[C@H]1Cc1ccc(O)c(O)c1 |  | -2.15% [at 11.4 µM] (inactive)
61 | O=C(O)C1CCN(c2ncccn2)CC1 | inactive | 
62 | CC(C)(C(=O)c1cccnc1)c1cccnc1 |  | -0.587% [at 25.6 µM] (inactive)
63 | CCCCC(=O)NC(Nc1cc(C)ccn1)(C(=O)OCC)C(F)(F)F (stereo not drawn) |  | -6.47% (inactive)
